Experimental findings from PubChem BioAssay (Tox21) are described below.

Where “and” joins values, the source holds several entries; their conditions need not be identical. Identical values can stand only once. A structure can be active in one record and inactive in another. Calls of active or inactive are those of the source. A call without a number means that no potency is given here. Calls follow the shape of the full dose curve.
Potency is read from the fitted curve at half-maximal effect.

The assay deals with Acetylcholinesterase (Homo sapiens) (UniProt P22303). The assay can be described thus: Acetylcholinesterase (AChE) small molecule antagonists: enzyme-based qHTS assay with human liver microsomes (AID 1347399). Also: nearly all actives have a fitted effect of over 60% in size. The note with it: Potency: qHTS inhibition; series mostly up to 115 µM. The text has this: National Center for Advancing Translational Sciences [NCATS]
Sequence of Acetylcholinesterase (Homo sapiens) (P22303 whole entry, looked up): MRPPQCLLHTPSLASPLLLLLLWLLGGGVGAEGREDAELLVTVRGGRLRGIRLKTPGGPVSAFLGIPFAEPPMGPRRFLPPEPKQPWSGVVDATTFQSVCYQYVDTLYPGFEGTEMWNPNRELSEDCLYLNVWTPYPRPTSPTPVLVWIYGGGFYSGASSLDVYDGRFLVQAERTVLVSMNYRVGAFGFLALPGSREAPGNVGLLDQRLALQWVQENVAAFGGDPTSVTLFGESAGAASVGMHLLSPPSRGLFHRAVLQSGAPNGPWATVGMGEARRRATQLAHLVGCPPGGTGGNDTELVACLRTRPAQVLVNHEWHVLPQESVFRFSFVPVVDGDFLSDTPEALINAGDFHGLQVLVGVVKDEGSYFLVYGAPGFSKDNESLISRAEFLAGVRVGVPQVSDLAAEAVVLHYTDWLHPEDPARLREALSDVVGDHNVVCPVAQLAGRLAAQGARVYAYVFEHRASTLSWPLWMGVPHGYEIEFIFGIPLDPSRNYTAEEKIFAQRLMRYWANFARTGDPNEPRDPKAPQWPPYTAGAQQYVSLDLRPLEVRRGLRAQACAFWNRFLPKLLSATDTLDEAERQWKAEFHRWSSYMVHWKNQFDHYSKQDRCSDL
Division of Preclinical Innovation [DPI]
U.S. Environmental Protection Agency [EPA]
National Institutes of Environmental Health Sciences [NIEHS]
National Toxicology Program [NTP]
U.S. Food and Drug Administration [FDA]
Acetylcholinesterase (AChE) is the primary cholinesterase in the body that hydrolyzes a key neurotransmitter, acetylcholine. Inhibition of AChE activity can lead to neurotoxicity. The known inhibitors include organophosphorous pesticides (OP), chemical warfare agents, drugs, and various phytochemicals. Some compounds like OP compounds may need metabolic activation to be active AChE inhibitors. The cytochrome P450 (CYP) superfamily in the human microsomes is responsible for the metabolism of various endogenous and exogenous compounds.
An enzyme-based assay with the recombinant human AChE, human liver microsomes and Amplite Colormetric acetylcholinesterase assay kit (AAT Bioquest, Sunnyvale, CA) was used to evaluate compounds in the Tox21 10K library that need metabolic activation for AChE inhibition. The assay uses 5, 5-dithiobis-(2-nitrobenzoic acid) (DTNB) to quantify the thiocholine produced from the hydrolysis of acetylthiocholine by AChE.
Tox21 Assay Protocol Summary:
For the enzyme-based AChE assay with microsomes addition, a mixture of human AChE (50 mU/mL) and human liver microsomes (0.25 mg/mL, final concentration) in 3 uL/well was dispensed into black, clear-bottom 1536-well plates using a Multidrop Combi dispenser (Thermo Scientific, MA). Then, 23 nL of compound or DMSO (vehicle control) was transferred into the assay plates by a Pintool Station (Wako Automation, CA). Following compound addition, 1 uL of NADPH (0.25 mg/mL, final concentration) was transferred to the assay plate by a Flying Reagent Dispenser (Beckman Coulter, CA). The plates were incubated for 30 min at 37 C and 5% CO2, followed by the addition of 4 uL of colorimetric detection cocktail solution (DTNB, acetylthiocholine) into each well using a Flying Reagent Dispenser (Beckman Coulter, CA) and then 10 min incubation at room temperature.
As to `COCC(=O)N(c1c(C)cccc1C)C(C)C(=O)OC` (centres undefined), the Potency entry is “inactive”.

In the case of `O=C(O)COc1ccc(Cl)cc1Cl`, the Potency result was “inactive”.

In the case of `O=C(O)C(Cl)(Cl)Cl`, the Potency entry was “inactive”.

Regarding `CC(Cl)(Cl)C(=O)O`, the Potency entry was “inactive”.

With `O=C(O)CCl`, the Potency result is “inactive”.

Consider `CCC(=O)C(CC(C)N(C)C)(c1ccccc1)c1ccccc1` (centres undefined), for which the Potency result was “inactive”.

With `Nc1ccc(Cl)cc1`, the Potency entry is “inactive”.

In the case of `Cc1cc(-c2ccc(N)c(C)c2)ccc1N`, the Potency result was “inactive”.

In the case of `CCNc1nc(Cl)nc(NCC)n1`, the Potency result is “inactive”.

For `CC[n+]1ccccc1`, the Potency entry is “inactive”.

In the case of `O=[N+]([O-])c1ccccc1O`, the Potency entry is “inactive”.

Turning to `CCC[N+]1(C)CCCCC1`, the Potency entry is “inactive”.

Turning to `COP(=O)(OC)OC=C(Cl)Cl`, the Potency entry is “inactive”.

`O=C(O)C(Cl)Cl`: the Potency result was “inactive”.

For `Cc1cc(Cl)ccc1OCC(=O)O`, the Potency result is “inactive”.

Take `Oc1ccccc1-c1ccccc1`: the Potency entry was “inactive”.

Turning to `CCCCCCCCCCCCCC[P+](CCCCCC)(CCCCCC)CCCCCC`, the Potency result is “inactive”.

Turning to `CCCn1cc[n+](C)c1`, the Potency result is “inactive”.

Take `C[C@]12CCC(=O)C=C1CC[C@@H]1[C@@H]2CC[C@]2(C)C(=O)CC[C@@H]12`: the Potency entry is “inactive”.

As to `CCCCCCCCCCCCOS(=O)(=O)O`, the Potency entry is “inactive”.

Regarding `CCCCCCCCCCCC(=O)O`, the Potency result was “inactive”.

As for `CC[N+]1(C)CCCC1`, the Potency result is “inactive”.

Consider `O=c1[nH]c(=O)n(Cl)c(=O)n1Cl`, for which the Potency entry was “inactive”.

As to `OCCOc1ccccc1`, the Potency result is “inactive”.

As to `C[N+](C)(C)Cc1ccccc1`, the Potency result is “inactive”.

As for `CCn1cc[n+](C)c1C`, the Potency result was “inactive”.

For `O=C(O)c1nc(Cl)ccc1Cl`, the Potency result was “inactive”.

On to `CCCC[N+]1(C)CCCCC1`, for which the Potency result is “inactive”.

As to `CCOP(=S)(OCC)Oc1ccc2c(C)c(Cl)c(=O)oc2c1`, the Potency is 1.8 µM (active) and 633 nM (active) and inactive.

Consider `Nc1ccc(-c2ccc(N)cc2)cc1`, for which the Potency result was “inactive”.

`CNC`: the Potency entry is “inactive”.

In the case of `O=c1nc(O)n(Cl)c(=O)n1Cl`, the Potency entry was “inactive”.

For `C1CCC(NC2CCCCC2)CC1`, the Potency entry was “inactive”.

With `C=CCOC(Cn1ccnc1)c1ccc(Cl)cc1Cl` (centres undefined), the Potency result is “inactive”.

In the case of `CCCCCCCCCCn1cc[n+](C)c1`, the Potency entry is “inactive”.

On to `CC(=O)[O][Hg][c]1ccccc1`, for which the Potency result was “inactive”.

With `O=P1(N(CCCl)CCCl)NCCCO1` (centres undefined), the Potency entry is “inactive”.

As for `Nc1ccc(-c2ccc(N)c(Cl)c2)cc1Cl`, the Potency result was “inactive”.

For the molecule `CCCCCCCCCCCCCCCCn1cc[n+](C)c1`, the Potency entry is “inactive”.
